This is an account of results in PubChem BioAssay.

The nature of test [1]: inhibitors of TNFa-induced NFkB p65 translocation, primary screen, imaging, HUVEC, MLSMR starter and 10KST1 sets (AID 438;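 active = inhibition above 20% together with a positive visual image hit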;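 note: compound added about 3h40 before a 20 min TNFalpha stimulation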;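 for inhibition: signal is the nuclear over cytoplasmic p65 intensity ratio per well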). The conditions noted are these: HUVEC TNFa-induced p65 nuclear translocation; cell count: measured here: nuclei count (cytotoxicity indicator), at 2.08 µM; inhibition: at 2 µM, stronger effect = higher value, 0% TNFa-plus-vehicle, 100% no-TNFa wells.
Test [2] is described as follows: inhibitors of mutant huntingtin aggregation, primary screen, imaging, exon1htt(103Q)mCFP cells, high-content imaging (AID 483;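 active = visual image review flags a hit and inhibition of aggregation exceeds 20%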;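 note: compound exposure lasted 3 days before fixation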;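 for nuclei count: percent of the per-plate median nuclei count of sample wells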). The conditions noted are these: exon1htt(103Q)mCFP cell line, aggregate imaging, at 2 µM; inhibition of aggregation: stronger effect = higher value; nuclei count: measured here: cell count, toxicity.
Test [3] is described as follows: inhibitors of E-selectin induction by TNFa, primary screen, imaging, HUVEC, immunofluorescence, MLSMR starter and 10KST1 sets (AID 487;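 active = visually confirmed hit in the image check and inhibition above 20%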;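 for inhibition: signal is fraction of cell area covered by stained E-selectin grains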;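 for nuclei count: 100% = median nuclei count of all wells on the same plate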). Conditions: HUVEC TNFalpha-induced E-selectin immunofluorescence imaging, at 2 µM; inhibition: stronger effect = higher value; nuclei count: measured here: cell number, toxicity.
Test [4] is described as follows: DUSP6 inhibitors restoring Erk phosphorylation by chemical complementation, primary imaging in DUSP6-transfected HeLa (AID 609;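 active = compounds giving at least 50% inhibition in the cell-based MKP-3 phosphatase rescue imaging test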;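 for inhibition: phospho-Erk level distribution per well compared with pooled transfected vehicle control wells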). The conditions noted are these: HeLa MKP-3 transfected, phospho-Erk imaging KS statistic, at 10 µM, cells stimulated with TPA for 15 min.
The target in test [5] is Dual specificity protein phosphatase 6 (Homo sapiens) (UniProt Q16828). Described as above. The conditions noted are these: HeLa MKP-3 transfected, phospho-Erk imaging KS statistic; at 10 µM; stronger effect = higher value; cells stimulated with TPA for 15 min.
Sequence of Dual specificity protein phosphatase 6 (Homo sapiens) (Q16828 whole entry, looked up): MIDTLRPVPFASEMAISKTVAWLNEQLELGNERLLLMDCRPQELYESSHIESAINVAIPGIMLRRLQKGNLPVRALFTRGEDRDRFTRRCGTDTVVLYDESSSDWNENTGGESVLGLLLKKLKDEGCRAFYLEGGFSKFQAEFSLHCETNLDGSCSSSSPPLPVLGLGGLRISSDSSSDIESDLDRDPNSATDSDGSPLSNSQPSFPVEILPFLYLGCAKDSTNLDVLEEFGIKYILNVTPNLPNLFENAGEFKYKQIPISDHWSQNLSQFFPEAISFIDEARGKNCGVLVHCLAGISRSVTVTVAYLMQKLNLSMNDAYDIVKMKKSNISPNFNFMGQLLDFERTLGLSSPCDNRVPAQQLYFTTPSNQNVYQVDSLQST
The target of test [6] is Voltage-gated potassium channel subunit beta-2 (Rattus norvegicus) (UniProt P62483). Nature of the test: KvBeta enzyme negative modulators, primary screen, biochemical, NADPH fluorescence (AID 622;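 active = fluorescence slope higher than the sample average by over 3 SD, cut at about -0.22 in these data, passing the limit was not always enough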;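 note: slope of raw intensity against log time taken from 70 to 1610 s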). The conditions noted are these: recombinant KvBeta, 4-cyanobenzaldehyde reduction, at 10 µM, stronger effect = higher value.
Sequence of Voltage-gated potassium channel subunit beta-2 (Rattus norvegicus) (P62483 whole entry, looked up): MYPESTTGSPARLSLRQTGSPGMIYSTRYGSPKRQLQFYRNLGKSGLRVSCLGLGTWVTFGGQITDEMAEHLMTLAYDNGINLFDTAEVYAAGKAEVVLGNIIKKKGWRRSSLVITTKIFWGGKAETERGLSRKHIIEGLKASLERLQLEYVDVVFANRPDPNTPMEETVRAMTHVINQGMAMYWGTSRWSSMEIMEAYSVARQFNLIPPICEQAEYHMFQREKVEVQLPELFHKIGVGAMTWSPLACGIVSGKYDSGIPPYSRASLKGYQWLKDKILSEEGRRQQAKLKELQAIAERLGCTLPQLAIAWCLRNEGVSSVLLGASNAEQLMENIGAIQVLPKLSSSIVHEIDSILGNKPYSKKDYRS
For test [7] the target is unchanged. Kind of test: KvBeta positive modulators, primary screen, biochemical, NADPH fluorescence (AID 623;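 active = NADPH fluorescence slope more negative than the mean of all samples by about 3 SD, 99.7% confidence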;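 note: fluorescence intensity change per second fitted from 20 to 320 s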). The conditions noted are these: Recombinant KvBeta, NADPH fluorescence decrease slope, 10 min; at 10 µM; stronger effect = lower value.
Test [8] has as its target Alpha-2C adrenergic receptor (Homo sapiens) (UniProt P18825). Nature of the test: modulators of alpha2C/GIRK thallium flux, primary screen, cell-based, HEK293 alpha2C/GIRK1/2 (AID 624;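 active = fluorescence slope after compound addition differing from the mean of all screened samples at 99.7% confidence, in either direction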;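 note: slope of fluorescence ratio to pre-addition baseline per second over 15 to 24 s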). Conditions: thallium flux BTC fluorescence, at 10 µM, actives lie on both sides.
The nature of test [9]: inhibitors of larval lipid processing in zebrafish, primary screen, whole organism, PED6 fluorescence, gall bladder and intestine (AID 686;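 active = a full or partial loss of lipid-probe fluorescence in the fish gall bladder, intestine or both, judged by eye; inactive = no fluorescence loss, or compound toxic to the fish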;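 note: larvae 5 to 7 days old with five fish per well; signal comes from phospholipase A2 cleavage of quenched PED6 carried via bile; overnight exposure to compound and PED6 before scoring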). The conditions noted are these: Zebrafish larvae PED6 lipid processing, fluorescence scoring; screened at 20 µM (by protocol).
Test [10] is described as follows: inhibitors of Chlamydomonas gravitaxis, primary screen, whole organism, Chlamydomonas reinhardtii, WT vs cilia-less mutant, absorbance, 96-well (AID 463189).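 Note: 0% = wild type cc124 cells in DMSO and 100% = ciliumless bld1 mutant cells.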 Conditions: OD600 absorbance, 2 days, at 10 µM, stronger effect = higher value.
Test [11] can be described thus: inhibitors of Sendai virus-induced IRF3 signaling, primary screen, TLR/RLR signaling modifier project, cell-based, Sendai virus stimulus, luciferase, 10K MLSCN set (AID 602276;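 active = inhibition at or above 50% at 10 µM; inactive = inhibition below 50%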;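 note: firefly luciferase from ISG56 promoter only with Renilla not read in this screen; 0% = Sendai virus plus DMSO and 100% = medium plus DMSO without virus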). The conditions noted are these: HEK293 RL24 IRF3 luciferase reporter, at 10 µM, stronger effect = higher value.
The nature of test [12]: inhibitors of poly I:C-induced TLR3 signaling, primary screen, cell-based, poly I:C stimulus, luciferase, 10K MLSCN set (AID 602277;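 active = inhibition of the reporter signal at or above 50%; inactive = inhibition below 50%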). Conditions: HEK293-TLR3 RL24 IRF3 luciferase reporter, at 10 µM, stronger effect = higher value.
The mark [13] stands for this setting: measured here: cell density z-score.
Setting [14] is: measured here: nuclear c-Myc green intensity z-score.
Setting [15] is: measured here: nuclear pErk red intensity z-score, stronger effect = higher value.

The structures appear in SMILES notation. Several values for one entry are separate records, joined by “and”; a condition that tells them apart may be missing. Equal values may be shown once. Where a structure was tested more than once in an assay, its records may differ in their call. Activity calls are given as the source filed them.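 Rule for the calls, unless noted: active = inhibition at or above 50% relative to wild type and mutant plate controls; inactive = inhibition below 50%.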

Sequence of Alpha-2C adrenergic receptor (Homo sapiens) (P18825 whole entry, looked up): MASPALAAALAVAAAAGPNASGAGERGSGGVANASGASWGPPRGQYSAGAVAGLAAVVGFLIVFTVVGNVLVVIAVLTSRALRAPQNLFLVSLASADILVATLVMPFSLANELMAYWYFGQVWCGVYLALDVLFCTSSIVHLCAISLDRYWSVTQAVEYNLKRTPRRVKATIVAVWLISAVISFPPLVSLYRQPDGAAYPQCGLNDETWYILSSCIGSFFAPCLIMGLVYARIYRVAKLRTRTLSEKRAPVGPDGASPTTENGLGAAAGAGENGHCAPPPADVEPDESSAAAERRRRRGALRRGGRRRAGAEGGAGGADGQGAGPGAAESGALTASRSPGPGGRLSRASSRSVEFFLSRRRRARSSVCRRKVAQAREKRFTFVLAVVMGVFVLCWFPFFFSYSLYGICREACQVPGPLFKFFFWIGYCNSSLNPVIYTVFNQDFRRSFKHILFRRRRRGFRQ

On to `CCCCOc1ccc(OCCCN2CCOCC2)cc1`, for which, in [1], the cell count worked out at 589. Moreover, the inhibition in [1] is 6% (inactive); in [3], -52.4% (inactive); in test [5], 1.38% (inactive); in test [10], 159% (active); in test [11] it was -7.75% (inactive); in test [12], -40.7% (inactive). In test [2], the inhibition of aggregation is 7.5% (inactive). Also, the results for the nuclei count in test [2] and in test [3] were 94.3% and 117%, respectively. The z-score was -0.745 in test [4] (setting [13]), -1.16 in test [4] (setting [14]) and 3.07 in [4] (setting [15]). The fluorescence slope in test [6] was -0.49 (inactive). Further, the NADPH fluorescence slope in test [7] is -5.2e-05 (inactive). Besides, the slope in test [8] was 0.00401 (inactive). Also, the molecule was called inactive in test [9].

On to `OC(CCN1CCCC1)(c1ccccc1)C1CCCCC1` (stereo not given), for which the cell count in [1] was found to be 573. Besides, the inhibition in test [1] is 6.7% (inactive); in test [3], -40.8% (inactive); in [5], 19.2% (inactive); in [10], 37.7% (inactive); in test [11] it was 0.492% (inactive); in [12], -2.26% (inactive). For the same molecule, in [2], the inhibition of aggregation is -8.9% (inactive). Also, the nuclei count in [2] was 114%; in test [3] it was 106%. Besides, the z-score in [4] (setting [13]) is 1.31; in test [4] (setting [14]), -0.388; in [4] (setting [15]), -1.18. In addition, the fluorescence slope in test [6] was -0.528 (inactive). The NADPH fluorescence slope in test [7] is -6.1e-05 (inactive). Moreover, the slope in test [8] was 0.00512 (inactive). Besides, in test [9], the result was inactive.

As to `CC(=O)OCC(=O)[C@H]1CC[C@H]2[C@@H]3CC=C4C[C@@H](O)CC[C@]4(C)[C@H]3CC[C@]12C`, in [1], the cell count came to 586. Moreover, the inhibition in test [1] is -9.5% (inactive); in [3] it was -22.1% (inactive); in test [5], 17.3% (inactive); in test [10], 35% (inactive); in test [11], 9.44% (inactive); in [12], 25.1% (inactive). Also, the inhibition of aggregation in [2] was 16.5% (inactive). The nuclei count was 99.7% in [2] and 128% in test [3]. The z-score was 0.459 in test [4] (setting [13]), 0.562 in [4] (setting [14]) and -0.353 in [4] (setting [15]). Also, the fluorescence slope in [6] is -0.45 (inactive). Further, the NADPH fluorescence slope in test [7] was -6.8e-05 (inactive). Besides, the slope in [8] was 0.00533 (inactive). Further, in test [9], the molecule was called inactive.

As for `O=C(O)CN(c1ccccc1)C1SC(=O)NC1=O` (stereo not given), in [1], the cell count was 606. Further, the inhibition was -0.1% (inactive) in test [1]; -50.9% (inactive) in test [3]; 16.1% (inactive) in [5]; 31.8% (inactive) in [10]; 11.9% (inactive) in [11]; 13.7% (inactive) in test [12]. In test [2], the inhibition of aggregation is 5.9% (inactive). Moreover, the nuclei count in [2] came to 107%; in test [3], 140%. Besides, the results for the z-score in test [4] (setting [13]), in test [4] (setting [14]) and in test [4] (setting [15]) were -0.0323, -0.911 and 0.397, respectively. In test [6], the fluorescence slope is -0.506 (inactive). Moreover, the NADPH fluorescence slope in test [7] was -3.4e-05 (inactive). Further, in test [8], the slope is 0.00506 (inactive). For the same molecule, the outcome in [9] was inactive.

Regarding `O=C(NO)c1ccccc1O`, the cell count in test [1] worked out at 594. Further, the inhibition was 1.9% (inactive) in test [1]; -35.8% (inactive) in test [3]; 5.79% (inactive) in test [5]; -11.3% (inactive) in test [10]; 5.89% (inactive) in [11]; 19.5% (inactive) in [12]. Besides, the inhibition of aggregation in test [2] was -2.3% (inactive). The nuclei count amounted to 103% in test [2] and 102% in test [3]. The z-score in [4] (setting [13]) was -0.325; in test [4] (setting [14]) it was -0.0884; in [4] (setting [15]) it was -1.2. Also, the fluorescence slope in test [6] is -0.458 (inactive). Further, the NADPH fluorescence slope in test [7] was -2.4e-05 (inactive). Further, in [8], the slope is 0.00615 (inactive). The outcome in [9] was inactive.

Consider `CN1CCN(CCCN2c3ccccc3Sc3ccc(Cl)cc32)CC1`, for which, in test [1], the cell count amounted to 625. The inhibition is -0.8% (inactive) in test [1]; -67.5% (inactive) in [3]; 30.1% (inactive) in [5]; 96.7% (active) and 24.7% (inactive) in test [10]; 17.3% (inactive) in test [11]; 22.7% (inactive) in test [12]. In [2], the inhibition of aggregation was 6.1% (inactive). The nuclei count in test [2] was 98.7%; in test [3] it was 115%. Further, the values for the z-score in [4] (setting [13]), in [4] (setting [14]) and in [4] (setting [15]) were 0.0938, 1.34 and 0.8, respectively. The fluorescence slope in test [6] was -0.449 (inactive). Besides, the NADPH fluorescence slope in [7] is 1.3e-05 (inactive). In addition, in test [8], the slope is 0.00441 (inactive). The result in [9] was inactive.

As to `Cn1cnc2c1c(=O)[nH]c(=O)n2C`, in test [1], the cell count is 544. Moreover, the inhibition in test [1] was -10.8% (inactive); in test [3] it was -30.6% (inactive); in test [5], -6.41% (inactive); in [10] it was 8.14% (inactive) and 20.9% (inactive); in test [11] it was 13.1% (inactive); in test [12] it was 16.1% (inactive). Moreover, the inhibition of aggregation in test [2] is -16.4% (inactive). In addition, the nuclei count in [2] was found to be 97%; in test [3], 124%. The z-score was -0.137 in test [4] (setting [13]), -0.093 in test [4] (setting [14]) and 1.06 in test [4] (setting [15]). The fluorescence slope in [6] is -0.513 (inactive). Besides, the NADPH fluorescence slope in test [7] was 1.2e-05 (inactive). In addition, the slope in test [8] was 0.00542 (inactive). Moreover, the call in test [9] was inactive.

Take `C=CCc1ccccc1OCC(O)CNC(C)C` (stereo not given): the cell count in [1] is 628. The inhibition was -8.8% (inactive) in test [1]; -120% (inactive) in test [3]; 7.39% (inactive) in test [5]; -2.53% (inactive) and -4.71% (inactive) in test [10]; 11.2% (inactive) in test [11]; 34.8% (inactive) in test [12]. Besides, in test [2], the inhibition of aggregation was -10% (inactive). The nuclei count came to 89.9% in test [2] and 131% in test [3]. Moreover, the results for the z-score in test [4] (setting [13]), in test [4] (setting [14]) and in test [4] (setting [15]) were 1.42, 0.365 and -0.961, respectively. The fluorescence slope in test [6] is -0.466 (inactive). Besides, in test [7], the NADPH fluorescence slope is -2.4e-05 (inactive). The slope in [8] was 0.00435 (inactive). Also, the molecule was classed as inactive in test [9].

Turning to `CC(NCCC(c1ccccc1)c1ccccc1)c1ccccc1` (stereo not given), the cell count in test [1] was found to be 619. Also, the inhibition in test [1] is -0.2% (inactive); in [3], -24.4% (inactive); in test [5] it was 13.3% (inactive); in [10], 59.1% (active); in test [11], 28.7% (inactive); in test [12], 22.8% (inactive). Besides, the inhibition of aggregation in test [2] is 22.8% (inactive). The nuclei count was determined as 104% in test [2] and 113% in [3]. Further, the z-score in [4] (setting [13]) was 1.32; in test [4] (setting [14]) it was -0.571; in test [4] (setting [15]) it was -1.03. In addition, the fluorescence slope in test [6] is -0.492 (inactive). Moreover, the NADPH fluorescence slope in test [7] is -8.5e-06 (inactive). The slope in test [8] is 0.00284 (inactive). Besides, the outcome in test [9] was inactive.

On to `COC(=O)c1ccc(-c2sc3nc(N4CCOCC4)c4c(c3c2N)CCCC4)o1`, for which the cell count in test [1] worked out at 683. For the same molecule, the inhibition in test [1] was -7.7% (inactive); in [3], 18.1% (inactive); in [5] it was 14.4% (inactive); in test [10] it was -6.82% (inactive); in test [11] it was 13% (inactive); in test [12] it was -14.5% (inactive). Besides, the inhibition of aggregation in test [2] was -43% (inactive). The results for the nuclei count in test [2] and in test [3] were 103% and 126%, respectively. Besides, the z-score in test [4] (setting [13]) is -0.0797; in [4] (setting [14]), 0.0278; in [4] (setting [15]) it was 1.68. The fluorescence slope in test [6] was -0.000813 (inactive). Besides, the NADPH fluorescence slope in test [7] was 0 (inactive). The slope in test [8] is 0.0101 (inactive). Besides, the molecule was classed as inactive in test [9].

In general, inhibition refers to the drop in the measured response relative to a control, in per cent.
